# Several values for one entry are separate records, joined by “and”; a condition that tells them apart may be missing. Identical values can stand only once. Records with an inconclusive call do not appear. Values without a mark were called inactive. Activity calls are given as the source filed them. Calls come from the whole dose curve; as a rule, active = well fitted inhibition curve with a large enough effect; inconclusive = small, poorly fitted or top-dose-only effect; inactive = flat fitted curve, though single readings scatter.
# What was measured:
# [1] = qHTS profiling for inhibitors of Plasmodium falciparum proliferation (AID 504749);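 for activity, negative = inhibition: 0% = DMSO vehicle and full inhibition = artemisinin control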; for all read-outs here: nearly all actives have a fitted effect of over 60% in size; settings: P. falciparum in erythrocytes, SYBR Green DNA, 72 h; for activity, negative = inhibition: at 28.7 µM (top of the series)
# Outline: (§1)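 P. falciparum-infected erythrocytes (0.3% parasitemia, 2.5% hematocrit final) were exposed to compounds for 72 h at 37 C in 5% CO2, then lysed with SYBR Green buffer overnight at room temperature; parasite DNA fluorescence was normalized to artemisinin and DMSO controls.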
# 3D7 = test: as above; settings: P. falciparum in erythrocytes, SYBR Green DNA, 72 h; series mostly up to 28.7 µM
# Outline: as §1
# Potency is the fitted concentration of half-maximal effect.
SMILES,"activity, negative = inhibition ([1]; parasite line A)","activity, negative = inhibition ([1]; parasite line B)",Potency (3D7),Potency ([1]; parasite line A),Potency ([1]; parasite line B)
NCC(O)c1ccc(O)cc1 (stereo not given),10.2%,3.73%,inactive,,
CC(C)=CC1C(C(=O)OCc2cccc(Oc3ccccc3)c2)C1(C)C (stereo not given),-11.7%,-17.5%,inactive,,
COc1ccccc1N1CCNCC1,-0.986%,0.847%,inactive,,
Oc1ccccc1-c1ccccc1,-2.25%,-2.09%,inactive,,
O=C1NCN(c2ccccc2)C12CCN(CC1COc3ccccc3O1)CC2 (stereo not given),-17.5%,5.67%,inactive,,
C[C@]12C/C(=C/O)C(=O)C[C@@H]1CC[C@@H]1[C@@H]2CC[C@@]2(C)[C@H]1CC[C@]2(C)O,-16.2%,,inactive,,
CCC(COC(=O)c1cc(OC)c(OC)c(OC)c1)(c1ccccc1)N(C)C (stereo not given),-11.1%,-13.8%,inactive,,
CCN(C(C)=O)c1cccc(-c2ccnc3c(C#N)cnn23)c1,6.76%,2.02%,inactive,,
CC(C)(C)CC(C)(C)c1ccc(O)cc1,-18.1%,,inactive,,
C#CCOC(C(=O)OCCN(C)C)(c1ccccc1)c1ccccc1,-0.224%,7.7%,inactive,,
CCCC1CCCCN1 (stereo not given),5.52%,3.92%,inactive,,
CC[N+]1(C)CCCC(OC(=O)C(O)(c2ccccc2)c2ccccc2)C1 (stereo not given),-4.88%,2.86%,inactive,,
NCCc1cc(O)c(O)cc1O,7.16%,11.4%,inactive,,
CC(C)(C)NCC(O)c1cc(Cl)c(N)c(Cl)c1 (stereo not given),-4.99%,,inactive,,
Cc1cccc(C)c1NC1=NCCCS1,-16.9%,-6.65%,inactive,,
CC(=O)[C@H]1CC[C@H]2[C@@H]3CC[C@H]4C[C@H](O)CC[C@]4(C)[C@H]3C(=O)C[C@]12C,10.2%,12.3%,inactive,,
CC[N+](CC)(CC)CC,15.6%,17.3%,inactive,,
O=c1[nH]c2ccccc2n1C1CCN(CCCC(c2ccc(F)cc2)c2ccc(F)cc2)CC1,,-29.2%,15.8 µM (active),,
CC(CCc1ccccc1)NC(C)C(O)c1ccc(O)cc1 (stereo not given),8.41%,8.3%,inactive,,
C=C1CC[C@@]2(O)[C@H]3Cc4ccc(O)c5c4[C@@]2(CCN3CC2CC2)[C@H]1O5,9.27%,12.8%,inactive,,
NCC(CC(=O)O)c1ccc(Cl)cc1 (stereo not given),6.71%,18.2%,inactive,,
N#CC(C#N)=Cc1ccc(O)c(O)c1,-14.1%,-25.8%,inactive,,
c1ccc2c(c1)Nc1ccccc1S2,,,4.47 µM (active),,
O=[N+]([O-])c1cc([As](=O)(O)O)ccc1O,,,3.98 µM (active),3.98 µM (active),3.16 µM (active)
CC(=O)Nc1cc([As](=O)(O)O)ccc1O,-21%,-0.406%,inactive,,
CCC(C(N)=O)N1CCCC1=O (stereo not given),2.96%,6.9%,inactive,,
CC1OC(C)OC(C)O1 (stereo not given),8.9% and 17.9%,12.4% and 13.9%,inactive,,
